Screening results: PubChem BioAssay, National Center for Advancing Translational Sciences (NCATS)
TDP1 cell CPT = growth inhibition of DT40 Tdp1-/-;hTDP1 cells with camptothecin (screen for TDP1 inhibitors) | chicken DT40 Tdp1-/-;hTDP1 cells + 20 nM CPT, ATP luminescence, 48 h | Potency, µM (doses to about 46.2 µM), most hits filed as inhibitors | 420,000 tested, 12% active | AID 686979; also: nearly all actives have a fitted effect of over 55% in size
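Chicken DT40 Tdp1-/- cells complemented with human TDP1, 400 cells/well, exposed to compounds plus 20 nM camptothecin for at least 48 h at 37 C; viability read as ATP content by CellTiter-Glo luminescence.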
HT1080-NT tox = kills 2HG-producing HT-1080-NT fibrosarcoma cells; HT-1080-NT fibrosarcoma viability, CellTiter-Glo ATP luminescence, 48 h; Potency, µM (series often up to 46.1 µM), usual class: cytotoxic; 360,000 tested, 1.6% active; AID 686970;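 also: NT is the 2HG producing partner of a matched IDH1 knockdown line; nearly all actives have a fitted effect of over 55% in size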
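Toxicity toward the 2HG-producing NT line was scored as %Activity, normalised to DMSO and no-cell wells, from CellTiter-Glo luminescence after 48 hours' treatment.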
HT1080 IDH1KD tx = toxicity to HT-1080 IDH1 knockdown cells (counter line); HT-1080 IDH1 knockdown viability, ATP luminescence, 48 h; Potency, µM (doses to about 46.1 µM), actives largely listed as cytotoxic; AID 686971; 360,000 tested, 2% active
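CellTiter-Glo luminescence after 48 h compound exposure at 37 degrees C of IDH1-knockdown HT-1080 cells in 5% FBS RPMI. %Activity scaled between DMSO wells and cell-free media wells, with curves fitted and assigned curve classes.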
ELG1 repair inh = blocks ELG1-dependent DNA repair in HEK293T cells | 330,000 tested, 2.3% active | HEK293T ELG1-luciferase reporter, luminescence, 16 h; DNA damage induced by 5-fluorouridine | Potency, µM (top dose mostly 46.1 µM), usual class: inhibitors | AID 504467; also: nearly all actives have a fitted effect of over 55% in size
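Luminescence from the luciferase reporter, measured 30 min after ONE-Glo reagent at room temperature, was the read-out. Beforehand, 2,000 cells per well were exposed for 16 hr at 37 °C to 5-fluorouridine together with compound or vehicle.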
IL-1B inflam inh = inhibitors of inflammasome signaling (IL-1 beta secretion); THP-1 LPS/ATP IL-1B secretion, AlphaLISA, 16 h; active compounds read low; activity change, % at 57.5 µM; 360,000 tested, 4.7% active; AID 743279; in the data active = activity change below about -50%; inconclusive = mostly about -30% to -49%
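THP-1 cells pretreated 1 hr with compounds (up to 57.5 uM final), then stimulated with LPS (250 ng/mL final) plus ATP (1.25 mM final); secreted IL-1B measured by AlphaLISA after 16 hr, decreased signal indicating inhibition.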
TDP1 cell noCPT = qHTS for Inhibitors of human tyrosyl-DNA phosphodiesterase 1 (TDP1): qHTS in cells in absence of CPT | DT40 Tdp1-/- hTDP1 cells, no CPT, ATP luminescence, 48 h | Potency, µM (titrated, usually from 46.2 µM), actives largely listed as inhibitors | 420,000 tested, 15% active; also: nearly all actives have a fitted effect of over 55% in size
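Stably hTDP1-transfected Tdp1-null chicken DT40 cells were treated with library compounds minus camptothecin and grown for at least 48 hr at 37 °C, after which cellular ATP was quantified by luminescence.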
Of the large screens only hits and unclear results are named; the others gave an inactive call. This is a sample that favours compounds with a hit; in the whole collection about 19% have one here. Unless noted, calls follow the shape of the dose curve; as a rule, active = well fitted curve in the direction sought with a large enough effect; inconclusive = small, poorly fitted or top-dose-only effect, or another doubt; inactive = no such curve, though single readings can be large; an effect the other way counts as inactive or inconclusive.

O=C(CSc1nnc(-c2ccc(Br)cc2)n1-c1ccccc1)c1ccccc1	TDP1 cell CPT 7.3µM, TDP1 cell noCPT 4.1µM (no result: HT1080-NT tox, HT1080 IDH1KD tx, ELG1 repair inh, IL-1B inflam inh)
N#Cc1c(N2CCOCC2)nsc1-c1ccccc1	ELG1 repair inh inconclusive
CCOc1ccc(N2C(=O)CC(Cc3cc(C)cc(C)c3)C2=O)cc1 (centres undefined)	TDP1 cell noCPT inconclusive
COc1ccccc1NC(=O)CSc1nccc(-c2ccco2)n1	none
Cc1cc(SCC(=O)N(C)C2CCS(=O)(=O)C2)nc2c(C)cccc12 (centres undefined)	TDP1 cell noCPT inconclusive
CC1=C(C(=O)N2CCCC(N3CCN(c4ccccc4C)CC3)C2)OCCO1 (centres undefined)	TDP1 cell CPT inconclusive, TDP1 cell noCPT inconclusive
O=c1ccc(-c2ccc(S(=O)(=O)N3CCN(c4ccccc4)CC3)o2)n[nH]1	ELG1 repair inh inconclusive
COc1cc(/C=C2\SC(N)=NC2=O)cc(OC)c1	TDP1 cell CPT 18µM, TDP1 cell noCPT inconclusive
Cc1ccc(NC(=O)NCc2nc3ccccc3n2C)cc1	TDP1 cell CPT inconclusive, ELG1 repair inh inconclusive, TDP1 cell noCPT 23µM
COc1ccccc1C(=O)Nc1ccnn1C1CCN(Cc2cn(C)c3ccccc23)CC1	TDP1 cell CPT inconclusive, HT1080-NT tox inconclusive, HT1080 IDH1KD tx inconclusive, TDP1 cell noCPT inconclusive
COc1ccc(Cl)cc1NC(=O)c1c(C(=O)Nc2cccc(C)c2C)sc2nc(C)cc(=O)n12	TDP1 cell CPT inconclusive, TDP1 cell noCPT 21µM (no result: HT1080-NT tox, HT1080 IDH1KD tx, ELG1 repair inh, IL-1B inflam inh)
CN1/C(=C\C(=O)CSc2ncn[nH]2)C(C)(C)c2ccccc21	TDP1 cell CPT inconclusive, TDP1 cell noCPT inconclusive
Cc1cccc(NC(=S)N2CCCCCC2)c1C	TDP1 cell CPT inconclusive, ELG1 repair inh inconclusive, TDP1 cell noCPT inconclusive
CC(C)n1cnc2c(Nc3cccc(Cl)c3)nc(NCCCO)nc21	TDP1 cell CPT 21µM, HT1080 IDH1KD tx inconclusive, ELG1 repair inh inconclusive, IL-1B inflam inh -95, TDP1 cell noCPT 16µM
CCOC(=O)C1(Cc2cccc(Cl)c2)CCCN(C(=O)c2ccnn2C)C1 (centres undefined)	TDP1 cell CPT 15µM, ELG1 repair inh inconclusive, TDP1 cell noCPT inconclusive
Cc1ccc(NC(=O)NNC(=O)c2snnc2C)cc1	ELG1 repair inh inconclusive
CC1CCN(S(=O)(=O)c2ccc3c(c2)C(=NO)c2cc(S(=O)(=O)N4CCC(C)CC4)ccc2-3)CC1	TDP1 cell CPT 0.65µM, HT1080-NT tox 1.5µM, HT1080 IDH1KD tx 2.6µM, ELG1 repair inh 5.2µM, IL-1B inflam inh -89, TDP1 cell noCPT 0.73µM
Cc1ccc(-c2cc(C(=O)N/N=C/c3c(C)nn(-c4ccccc4)c3C)n[nH]2)s1	TDP1 cell CPT 0.65µM, HT1080-NT tox 1.6µM, HT1080 IDH1KD tx 1.8µM, ELG1 repair inh inconclusive, TDP1 cell noCPT 0.82µM
COc1cc(-c2cc3nc(NCCc4ccc(S(N)(=O)=O)cc4)ccn3n2)cc(OC)c1OC	TDP1 cell CPT 23µM, IL-1B inflam inh -50, TDP1 cell noCPT 21µM (no result: ELG1 repair inh)
Cc1ccc2oc(C(=O)Nc3ccc(S(=O)(=O)Nc4ncccn4)cc3)cc(=O)c2c1	none (no result: HT1080-NT tox, HT1080 IDH1KD tx, ELG1 repair inh, IL-1B inflam inh)
CCOCCCNC(=O)c1cc2c(=O)n3cccc(C)c3nc2n1C	TDP1 cell CPT 0.58µM, HT1080-NT tox inconclusive, HT1080 IDH1KD tx inconclusive, TDP1 cell noCPT 0.82µM
COc1ccc(-c2nc3ccccc3nc2-c2ccc(OC)c(OC)c2)cc1OC	none
CCOc1ccccc1C(=O)N1CCC(c2nc3ccccc3o2)CC1	TDP1 cell CPT inconclusive, TDP1 cell noCPT 21µM (no result: HT1080-NT tox, HT1080 IDH1KD tx, ELG1 repair inh, IL-1B inflam inh)
COc1ccc2c(c1)c1c(c(=O)n(-c3cccc(C)c3)c(=O)n1CC(=O)Nc1c(C)cc(C)cc1C)n2C	none (no result: HT1080-NT tox, HT1080 IDH1KD tx, ELG1 repair inh, IL-1B inflam inh)
O=C(Nc1ccnn1C1CCN(C/C=C/c2ccccc2)CC1)c1cccc(F)c1	TDP1 cell CPT inconclusive, HT1080 IDH1KD tx inconclusive, IL-1B inflam inh -53
CC(C)CNC(=S)NNC(=O)c1csc2ccccc12	HT1080-NT tox inconclusive
Cc1ccc(NC(=O)CCc2c(C)nc3ncnn3c2C)cc1Cl	none (no result: HT1080-NT tox, HT1080 IDH1KD tx, ELG1 repair inh, IL-1B inflam inh)
CCCCCSc1nc2c(cnn2-c2ccc(F)cc2)c(=O)[nH]1	TDP1 cell CPT inconclusive, TDP1 cell noCPT 23µM
CSCCC(NC(=O)c1ccccc1)C(=O)NCCCSc1ccccc1 (centres undefined)	TDP1 cell noCPT inconclusive
CC(C)[C@@]1(c2ccc(Cl)cc2)ON(c2ccccc2C(F)(F)F)C1=O	none (no result: TDP1 cell CPT, HT1080-NT tox, HT1080 IDH1KD tx, IL-1B inflam inh, TDP1 cell noCPT)
CCCc1c(-c2ccc(Cl)cc2)ncn1CCc1ccccc1OC	TDP1 cell CPT 6.5µM, HT1080-NT tox inconclusive, HT1080 IDH1KD tx inconclusive, IL-1B inflam inh -93, TDP1 cell noCPT 5.8µM (no result: ELG1 repair inh)
COC(=O)c1ccccc1NC(=O)c1cc2c(s1)-c1ccccc1OC2	TDP1 cell CPT 16µM, TDP1 cell noCPT inconclusive (no result: HT1080-NT tox, HT1080 IDH1KD tx, ELG1 repair inh, IL-1B inflam inh)
CC(C)(C)c1nc(N2CCN(C(=O)c3ccco3)CC2)c2nnn(Cc3ccccc3)c2n1	TDP1 cell CPT inconclusive, HT1080-NT tox inconclusive, HT1080 IDH1KD tx inconclusive, ELG1 repair inh inconclusive, IL-1B inflam inh -52, TDP1 cell noCPT 21µM
Cc1cnc(-n2ncc(C(=O)NCc3cccnc3)c2C)nc1-c1ccc(F)cc1	none (no result: HT1080-NT tox, HT1080 IDH1KD tx, ELG1 repair inh, IL-1B inflam inh)
O=C(CSc1nccn1-c1ccc(Cl)cc1)N1CCCc2ccccc21	TDP1 cell CPT inconclusive, TDP1 cell noCPT 15µM
O=[N+]([O-])/C(C(Cl)=C(Cl)Cl)=C(/NC1CC1)Sc1ccccc1	TDP1 cell CPT inconclusive, IL-1B inflam inh inconclusive, TDP1 cell noCPT 23.1µM
CC(C)(C)NCc1cc(Cl)ccc1OCc1ccccc1F	IL-1B inflam inh -144, TDP1 cell noCPT inconclusive
